Assay outcomes from PubChem BioAssay.
Rows were chosen to be rich in hits. Some 0.51% of all compounds tested hit in one or more screens of this group.
AddAB inh: less growth of phage-infected E. coli with AddAB; E. coli expressing H. pylori AddAB, absorbance growth; 0.29% of 330,000 active; AID 435030; inhibition, % at 11.9 µM; in the data active means inhibition above about 12%;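 further: 0% = vehicle wells of infected cells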
E coli growth-1: E. coli growth inhibition | Escherichia coli growth, OD600, 23 h; active compounds read low | OD600 absorbance (no concentration beside the values) | 0.21% of 330,000 active;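 active means OD600 absorbance below the run mean of sample wells minus 3.6 SD, in any replicate, cut at about 0.56 in these data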
Tat transport: inhibitors of E. coli Tat protein transport | 0.036% of 340,000 active | E. coli MC4100 TorA-mCherry Tat export, fluorescence | inhibition, % at 10 µM;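 active means mean replicate inhibition at least 50% and at least half of replicates individually reaching 50%; inconclusive means only one of the two criteria met; inactive means neither criterion met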;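 further: exported cargo escapes ClpAP degradation while cytoplasmic cargo is degraded and loses fluorescence; 0% = median of neutral control wells and 100% = median of NaSCN control wells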
E coli growth-2: counter-screen for AddAB inhibitors: E. coli growth inhibition. E. coli V3065 growth, OD600 absorbance, 18 h. inhibition, % at 11.9 µM. 0.27% of 330,000 active;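 active means inhibition above the campaign's mean inhibition across all tested compounds plus 3 SD, cut at about 9.9% in these data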;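 further: uninfected addAB+ strain grown without phage in ampicillin broth; 0% = DMSO wells and 100% = ciprofloxacin 0.95 µg/ml wells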
phage Ecoli inh: E. coli growth loss with phage present; growth absorbance; inhibition, % at 11.9 µM; 0.26% of 360,000 active; in the data active means inhibition above about 11%
AddAB conf: confirmation screen: growth loss of phage-infected E. coli expressing H. pylori AddAB | shares compounds with AddAB inh | 64% of 880 active | E. coli V3065 expressing H. pylori AddAB, T4 phage, OD; T4 phage with gene 2 nonsense mutations | inhibition, % at 11.9 µM;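 active means mean inhibition above a set limit taken from the earlier primary screen, cut at about 13% in these data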;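 further: higher means less bacterial growth since AddAB block lets phage replicate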
RecBCD counter: AddAB counter-screen: growth loss of RecBCD+ E. coli infected with mutant T4 phage. 73% of 880 active. shares compounds with AddAB inh. inhibition, % at 11.9 µM. E. coli V66 + mutant T4 phage, OD growth;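 active means mean inhibition above the mean of solvent-only control wells plus 3 SD, cut at about 4% in these data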;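 further: optical density read after an 18 h incubation at 37 °C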
Bact viability: counter-screen: bacterial growth inhibition. shares compounds with AddAB inh. bacterial viability, absorbance (AddAB counterscreen). inhibition, % at 11.9 µM. 35% of 880 active. AID 488956; in the data active means inhibition above about 25%
RecBCD conf: confirmation: growth loss of phage-infected RecBCD+ E. coli (RecBCD inhibitor screen); shares compounds with phage Ecoli inh; E. coli V66 + T4 2- phage, growth OD; inhibition, % at 11.9 µM; 45% of 890 active;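 active means mean inhibition over triplicates exceeding the hit threshold derived in the original primary screen, cut at about 11% in these data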
Ecoli viability: bacterial viability inhibition counter-screen for RecBCD; shares compounds with phage Ecoli inh; E. coli viability, absorbance (OD) growth; inhibition, % at 11.9 µM; 29% of 890 active; AID 651983; in the data active means inhibition above about 20%;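 further: E. coli strain V66 grown with compound alone and no phage infection; 0% = bacteria with DMSO vehicle only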
AddAB counter: growth loss of phage-infected AddAB E. coli, RecBCD counter-screen. E. coli expressing H. pylori AddAB + T4 phage, OD growth; gene 2 mutant T4, recBCD-deleted host. 45% of 890 active. inhibition, % at 11.9 µM. shares compounds with phage Ecoli inh. AID 651984;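 active means mean inhibition above the solvent-only control wells' mean plus 3 SD, cut at about 22% in these data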;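 further: higher means less bacterial growth from phage killing when AddAB is blocked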
Starred values were filed as active, the others as inactive; u = inconclusive; x = no result given.

SMILES | AddAB inh | E coli growth-1 | Tat transport | E coli growth-2 | phage Ecoli inh | AddAB conf | RecBCD counter | Bact viability | RecBCD conf | Ecoli viability | AddAB counter
CCOC1OC(C(=O)N2CCN(Cc3ccccc3)CC2)=CC(c2csc3ccccc23)C1CCCO (centres undefined) | x | 0.637 | x | x | x | x | x | x | x | x | x
COc1cc(NC(=O)CSc2ccc(-c3ccccn3)nn2)cc(OC)c1 | 13.5* | 0.702 | -0.4 | 13.6* | 12.7* | 9.7 | 11.3* | 10.7 | 6.0 | 5.4 | 9.8
COc1ccc(C(C)=NNS(=O)(=O)c2ccccc2)c(OC)c1 | x | 0.717 | x | x | x | x | x | x | x | x | x
CCCCC(=O)NC(c1ccccc1)c1ccc2cccnc2c1O (centres undefined) | 25.9* | x | -9.4 | 31.5* | 24.3* | 27.2* | 24.8* | 23.7 | 11.8* | 16.4 | 29.2*
O=C(N/N=C/c1ccc(O)cc1O)C(=O)N/N=C/c1ccc(O)cc1O | 28.1* | x | 2.7 | 30.5* | 22.0* | 22.5* | 23.8* | 20.9 | 18.6* | 21.0* | 29.0*
CC1=NN(C(N)=S)C(=O)C1N=Nc1c(C)cc(C)cc1C (centres undefined) | 0.9 | 0.7 | -5.2 | 7.7 | 2.0 | x | x | x | x | x | x
CCN(CC)c1ccc(/C=N/NC(=O)c2nnn(-c3nonc3N)c2C(C)C)c(O)c1 | 26.9* | x | -32.4 | 19.7* | 11.1* | 11.3 | 15.7* | 6.9 | 6.5 | 9.3 | 8.5
C#CCOCCOCCOCCNc1nc(N2CCN(C(=O)C(CCCCN)n3cc(C(N)CC(C)C)nn3)CC2)nc(N2CCN(C(=O)C(Cc3cc4ccccc4[nH]3)n3cc(C(N)C(C)CC)nn3)CC2)n1 (centres undefined) | x | 0.599 | x | x | x | x | x | x | x | x | x
O=C(NCC1CCCO1)C(=O)NN=Cc1ccc(OCc2ccccc2Cl)cc1 (centres undefined) | x | 0.722 | x | x | x | x | x | x | x | x | x
COCCn1c(SCC(=O)NCc2ccc3c(c2)OCO3)nnc1C(C)C | 2.1 | 0.664 | -5.7 | -1.8 | 0.8 | x | x | x | x | x | x
C[C@@]12C(=O)Nc3ccccc3C(=O)N1C1c3cc(Cl)ccc3OCC1C2c1ccccc1 (some centres undefined) | x | 0.673 | x | x | x | x | x | x | x | x | x
CCC(=O)NC(c1cc(Cl)c2cccnc2c1O)C(C)C (centres undefined) | 15.3* | 0.658 | -3.1 | 16.9* | 17.5* | 3.6 | 12.4* | 4.6 | 4.7 | 8.0 | 13.3
Cc1nnc(NCCc2ccccc2)c2ccccc12 | 18.0* | 0.524 | 10.2 | 15.5* | 13.0* | 9.8 | 8.5* | 10.0 | 1.6 | 6.3 | 5.8
COCCCn1c(=C(C#N)C(=O)NC(C)C)sc(=Cc2ccccc2OC(F)F)c1=O | x | 0.644 | x | x | x | x | x | x | x | x | x
COc1cc(C(=O)NCC(=O)NN=Cc2ccco2)cc(OC)c1OC | x | 0.61 | x | x | x | x | x | x | x | x | x
Oc1ccccc1N=Nc1nc(-c2ccccc2)c(-c2ccccc2)[nH]1 | 27.6* | x | -4.0 | 22.2* | 20.0* | 21.2* | 16.0* | 17.6 | 10.8 | 15.0 | 18.9
O=C(NC(NC(=S)Nc1ccccc1O)C(Cl)(Cl)Cl)c1ccco1 (centres undefined) | 9.0 | 0.607 | -14.3 | 3.8 | 5.6 | x | x | x | x | x | x
Nc1nc(=S)c2ncn([C@@H]3O[C@H](CO)[C@@H](O)[C@H]3O)c2[nH]1 | 89.2* | x | -25.0 | 75.9* | 72.1* | 90.8* | 63.5* | 73.1* | 57.4* | 74.6* | 81.4*
CC(=O)c1c(C)n([O-])c2cc(C)ccc2[n+]1=O | 23.2* | 0.541* | -3.1 | 24.8* | 11.3* | 63.3* | 10.0* | 55.9* | 7.8 | 9.4 | 51.8*
CCCC(=O)NC(c1ccc(OC)cc1)c1ccc2cccnc2c1O (centres undefined) | 28.0* | 0.637 | -0.8 | 30.2* | 30.5* | 25.4* | 25.0* | 17.6 | 16.4* | 22.6* | 22.9*
Oc1c(Cl)c(Cl)c2ncccc2c1Cl | x | 0.683 | -0.1 | x | 3.8 | x | x | x | x | x | x
CC(=O)NC1C(O)C=C(C(=O)O)OC1C(O)C(O)CO (centres undefined) | x | 0.712 | x | x | x | x | x | x | x | x | x
CC(=O)N(O)CCCCCNC(=O)CCC(=O)N(O)CCCCCNC(=O)CCC(=O)N(O)CCCCCN | 18.3* | x | 5.3 | 22.4* | 17.3* | 6.7 | 13.3* | 2.7 | 3.4 | 6.8 | 13.6
CCC(=O)NC(c1cccs1)c1cc(Cl)c2cccnc2c1O (centres undefined) | 23.2* | 0.706 | -4.3 | 26.5* | 26.3* | 24.8* | 21.7* | 16.5 | 14.1* | 20.6* | 21.2
Cc1cc(=O)[nH]c(N/N=C/c2ccccn2)n1 | 18.2* | x | -9.5 | 12.8* | 18.8* | 9.8 | 20.1* | 8.9 | 6.5 | 16.0 | 13.1
SMILES | AddAB inh | E coli growth-1 | Tat transport | E coli growth-2 | phage Ecoli inh | AddAB conf | RecBCD counter | Bact viability | RecBCD conf | Ecoli viability | AddAB counter
c1ccc(-c2cc(CSc3nc4ccccc4[nH]3)on2)cc1 | 24.0* | 0.703 | -49.9 | 26.1* | 17.6* | 22.5* | 16.5* | 14.1 | 12.4* | 14.9 | 17.2
O=C(NN=Cc1cccs1)C(=O)N1CCCC1 | x | 0.685 | x | x | x | x | x | x | x | x | x
Brc1cccc(C=NNc2nc(N3CCCCC3)nc(N3CCCCC3)n2)c1 | x | 0.701 | x | x | x | x | x | x | x | x | x
COc1cc(Cc2cc(N)nc(N)n2)cc(OC)c1OC | 101.2* | 0.051* | -6.6 | 101.3* | 94.6* | 98.6* | 99.2* | 98.5* | 103.1* | 104.5* | 103.1*
O=c1nc(N/N=C/c2ccccn2)cn[nH]1 | 28.8* | x | -25.6 | 29.2* | 31.2* | 30.5* | 31.3* | 24.2 | 23.7* | 32.4* | 31.1*
Cc1n[nH]c(=S)n(NC(=O)CC(=O)Nn2c(=S)[nH]nc(C)c2=O)c1=O | 18.5* | 0.639 | -0.3 | 12.6* | 15.5* | 33.0* | 15.0* | 31.5* | 13.8* | 15.3 | 35.0*
CCN1C(=O)C2C(c3ccc(OC)cc3)N3C(=O)CN(CCOC)C(=O)[C@@]3(C)C2C1=O (some centres undefined) | x | 0.69 | x | x | x | x | x | x | x | x | x
